# From ChEMBL document CHEMBL1961873, “Compounds: GSK PKIS; Assays: Nanosyn kinase panel” (2012)
# Several values for one entry are separate records, joined by “and”; a condition that tells them apart may be missing. Identical values can stand only once.
# Assays:
# [1] = target: Platelet-derived growth factor receptor beta (Homo sapiens) (UniProt P09619); conditions: at 1 µM;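 note: each value is a mean percent inhibition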
# [2] = target: Tyrosine-protein kinase FRK (Homo sapiens) (UniProt P42685); conditions: at 0.1 µM
# [3] = target: Tyrosine-protein kinase FRK (Homo sapiens) (UniProt P42685); conditions: at 1 µM
# [4] = target: Protein-tyrosine kinase 2-beta (Homo sapiens) (UniProt Q14289); conditions: at 0.1 µM
# [5] = target: Protein-tyrosine kinase 2-beta (Homo sapiens) (UniProt Q14289); conditions: at 1 µM
# [6] = target: Proto-oncogene tyrosine-protein kinase receptor Ret (Homo sapiens) (UniProt P07949); conditions: at 0.1 µM
# [7] = target: Proto-oncogene tyrosine-protein kinase receptor Ret (Homo sapiens) (UniProt P07949); conditions: at 1 µM
# [8] = tested on: Proto-oncogene tyrosine-protein kinase receptor Ret (Homo sapiens), P07949 [V804L]; conditions: at 0.1 µM
# [9] = tested on: Proto-oncogene tyrosine-protein kinase receptor Ret (Homo sapiens), P07949 [V804L]; conditions: at 1 µM
# [10] = tested on: Proto-oncogene tyrosine-protein kinase receptor Ret (Homo sapiens), P07949 [Y791F]; conditions: at 0.1 µM
# Chain of Proto-oncogene tyrosine-protein kinase receptor Ret (Homo sapiens), P07949 [Y791F] (P07949 whole entry Y791F): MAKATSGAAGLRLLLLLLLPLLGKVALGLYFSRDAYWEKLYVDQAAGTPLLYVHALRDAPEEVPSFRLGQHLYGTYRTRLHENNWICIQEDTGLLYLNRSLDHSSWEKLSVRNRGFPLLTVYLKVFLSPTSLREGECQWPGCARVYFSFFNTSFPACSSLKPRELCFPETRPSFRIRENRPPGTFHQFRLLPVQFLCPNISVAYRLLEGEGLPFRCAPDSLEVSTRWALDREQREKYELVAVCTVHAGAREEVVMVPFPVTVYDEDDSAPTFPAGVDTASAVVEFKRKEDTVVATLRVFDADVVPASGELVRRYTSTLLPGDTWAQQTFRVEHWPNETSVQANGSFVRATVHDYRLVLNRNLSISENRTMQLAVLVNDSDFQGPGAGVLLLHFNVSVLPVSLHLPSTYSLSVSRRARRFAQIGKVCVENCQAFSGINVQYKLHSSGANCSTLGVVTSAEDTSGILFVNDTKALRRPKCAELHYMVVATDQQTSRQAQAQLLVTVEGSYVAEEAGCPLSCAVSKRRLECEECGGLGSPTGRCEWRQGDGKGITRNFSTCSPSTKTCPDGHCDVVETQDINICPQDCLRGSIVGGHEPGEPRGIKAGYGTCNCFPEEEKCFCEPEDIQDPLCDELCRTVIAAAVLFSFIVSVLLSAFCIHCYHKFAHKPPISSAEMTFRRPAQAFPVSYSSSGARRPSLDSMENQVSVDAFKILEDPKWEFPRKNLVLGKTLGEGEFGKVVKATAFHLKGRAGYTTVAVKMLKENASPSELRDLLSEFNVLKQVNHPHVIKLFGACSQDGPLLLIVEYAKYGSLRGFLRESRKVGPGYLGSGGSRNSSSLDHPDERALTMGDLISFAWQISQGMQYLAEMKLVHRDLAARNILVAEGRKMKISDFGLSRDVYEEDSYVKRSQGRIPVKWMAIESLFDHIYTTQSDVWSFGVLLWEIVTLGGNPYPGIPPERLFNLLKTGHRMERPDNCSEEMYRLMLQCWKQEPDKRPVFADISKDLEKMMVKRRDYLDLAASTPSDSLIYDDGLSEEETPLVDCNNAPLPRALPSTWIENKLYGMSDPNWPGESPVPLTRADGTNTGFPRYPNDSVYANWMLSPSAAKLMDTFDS
# Chain of Platelet-derived growth factor receptor beta (Homo sapiens) (P09619 whole entry): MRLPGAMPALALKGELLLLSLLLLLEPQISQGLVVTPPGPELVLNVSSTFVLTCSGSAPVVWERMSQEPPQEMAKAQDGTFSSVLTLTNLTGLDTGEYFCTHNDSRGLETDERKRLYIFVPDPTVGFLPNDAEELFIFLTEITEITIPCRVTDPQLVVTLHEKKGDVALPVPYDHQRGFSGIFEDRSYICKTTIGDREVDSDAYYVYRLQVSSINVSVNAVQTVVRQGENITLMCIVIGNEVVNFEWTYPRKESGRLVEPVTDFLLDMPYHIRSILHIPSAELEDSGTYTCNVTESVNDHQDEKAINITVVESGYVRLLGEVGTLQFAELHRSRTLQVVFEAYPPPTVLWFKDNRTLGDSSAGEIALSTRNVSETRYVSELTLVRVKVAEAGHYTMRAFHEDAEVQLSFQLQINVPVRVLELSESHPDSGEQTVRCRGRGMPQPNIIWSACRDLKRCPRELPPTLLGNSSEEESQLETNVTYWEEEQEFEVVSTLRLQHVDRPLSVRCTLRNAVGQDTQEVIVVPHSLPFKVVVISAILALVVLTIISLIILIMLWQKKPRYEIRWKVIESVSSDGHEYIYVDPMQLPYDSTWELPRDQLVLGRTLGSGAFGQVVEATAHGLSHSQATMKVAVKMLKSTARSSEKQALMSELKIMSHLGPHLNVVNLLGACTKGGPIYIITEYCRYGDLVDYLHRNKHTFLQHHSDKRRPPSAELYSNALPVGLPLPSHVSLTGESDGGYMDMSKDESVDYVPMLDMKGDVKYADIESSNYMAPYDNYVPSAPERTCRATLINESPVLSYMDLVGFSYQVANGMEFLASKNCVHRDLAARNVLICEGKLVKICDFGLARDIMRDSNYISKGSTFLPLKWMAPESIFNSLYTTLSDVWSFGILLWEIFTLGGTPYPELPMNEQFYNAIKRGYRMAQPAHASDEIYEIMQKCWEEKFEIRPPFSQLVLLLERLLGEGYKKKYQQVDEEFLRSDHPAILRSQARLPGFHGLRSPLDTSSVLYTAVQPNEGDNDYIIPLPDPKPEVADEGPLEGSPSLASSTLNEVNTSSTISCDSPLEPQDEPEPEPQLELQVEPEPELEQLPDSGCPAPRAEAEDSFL
# Chain of Protein-tyrosine kinase 2-beta (Homo sapiens) (Q14289 whole entry, looked up): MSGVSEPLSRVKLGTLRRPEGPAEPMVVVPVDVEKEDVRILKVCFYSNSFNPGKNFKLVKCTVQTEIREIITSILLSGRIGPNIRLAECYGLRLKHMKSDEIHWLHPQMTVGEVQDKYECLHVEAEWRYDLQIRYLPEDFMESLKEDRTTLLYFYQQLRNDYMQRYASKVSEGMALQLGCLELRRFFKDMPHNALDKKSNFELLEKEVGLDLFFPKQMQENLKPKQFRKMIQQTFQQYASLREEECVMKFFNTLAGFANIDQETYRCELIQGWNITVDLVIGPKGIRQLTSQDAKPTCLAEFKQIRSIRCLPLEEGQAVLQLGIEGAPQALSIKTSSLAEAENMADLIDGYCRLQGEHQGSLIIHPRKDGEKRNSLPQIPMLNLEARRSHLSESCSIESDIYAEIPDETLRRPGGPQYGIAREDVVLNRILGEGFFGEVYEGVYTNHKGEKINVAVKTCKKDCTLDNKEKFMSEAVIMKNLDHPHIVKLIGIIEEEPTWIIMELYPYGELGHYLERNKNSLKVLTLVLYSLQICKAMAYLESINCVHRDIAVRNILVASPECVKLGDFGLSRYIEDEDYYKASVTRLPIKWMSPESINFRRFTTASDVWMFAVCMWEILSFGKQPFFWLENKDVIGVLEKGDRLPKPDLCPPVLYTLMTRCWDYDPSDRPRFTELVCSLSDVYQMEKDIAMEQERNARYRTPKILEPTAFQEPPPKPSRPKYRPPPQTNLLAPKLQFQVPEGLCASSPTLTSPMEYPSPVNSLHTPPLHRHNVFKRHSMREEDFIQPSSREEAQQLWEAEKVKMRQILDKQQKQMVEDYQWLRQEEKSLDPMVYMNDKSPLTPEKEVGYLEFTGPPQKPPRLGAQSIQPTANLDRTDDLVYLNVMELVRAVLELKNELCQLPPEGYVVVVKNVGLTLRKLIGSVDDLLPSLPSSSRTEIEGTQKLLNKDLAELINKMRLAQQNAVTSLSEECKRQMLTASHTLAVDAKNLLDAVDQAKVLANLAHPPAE
# Chain of Proto-oncogene tyrosine-protein kinase receptor Ret (Homo sapiens) (P07949 whole entry): as the sequence (P07949 whole entry Y791F) above, with F791Y counted along it
# Chain of Tyrosine-protein kinase FRK (Homo sapiens) (P42685 whole entry): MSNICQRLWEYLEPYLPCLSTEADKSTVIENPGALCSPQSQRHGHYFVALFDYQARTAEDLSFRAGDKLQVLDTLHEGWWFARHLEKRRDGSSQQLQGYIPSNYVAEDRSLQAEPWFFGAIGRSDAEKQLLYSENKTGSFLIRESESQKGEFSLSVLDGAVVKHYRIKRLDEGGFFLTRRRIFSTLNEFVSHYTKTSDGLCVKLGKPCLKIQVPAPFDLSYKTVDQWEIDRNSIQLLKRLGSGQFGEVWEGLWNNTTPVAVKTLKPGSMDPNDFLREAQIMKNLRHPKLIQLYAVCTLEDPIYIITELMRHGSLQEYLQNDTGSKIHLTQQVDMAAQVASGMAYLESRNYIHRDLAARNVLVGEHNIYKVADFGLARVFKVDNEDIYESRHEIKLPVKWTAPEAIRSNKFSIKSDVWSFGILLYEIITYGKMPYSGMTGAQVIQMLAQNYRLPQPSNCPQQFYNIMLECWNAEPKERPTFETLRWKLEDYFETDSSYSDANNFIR
# Chain of Proto-oncogene tyrosine-protein kinase receptor Ret (Homo sapiens), P07949 [V804L] (P07949 whole entry V804L): as the sequence (P07949 whole entry Y791F) above, with F791Y, V804L counted along it
Compound,inhibition [1],inhibition [2],inhibition [3],inhibition [4],inhibition [5],inhibition [6],inhibition [7],inhibition [8],inhibition [9],inhibition [10]
COc1cc2c(cc1Nc1nc(Nc3cccc(F)c3C(N)=O)c3cc[nH]c3n1)N(C(=O)CN1CCN(C(C)C)CC1)CC2,5.17%,0.37%,1.24%,57.7%,93.4%,1.04%,5.75%,1.85%,7.87%,1.11%
CS(=O)(=O)Nc1ccc(-c2cc(-c3ccccc3)cc(C(N)=O)c2N)cc1,9.4%,-0.3%,1.63%,3.11%,8.02%,-0.09%,2.84%,2.01%,2.99%,4%
CN1CCC(n2cnc(-c3ccc(F)cc3)c2-c2ccnc(NCCO)n2)CC1,20.7%,0.17%,1.02%,6.77%,18%,1.17%,1.73%,4.71%,10.8%,5.21%
CNC(=O)c1cncc(/C=C/c2ccccc2C)c1,20.1%,1.01%,1.8%,5.28%,5.23%,3.93%,6.36%,5.6%,11.8%,2.57%
NS(=O)(=O)c1ccc(N/N=C2\C(=O)Nc3ccc(C(=O)NCc4ccncc4)cc32)cc1,85.3%,1.15%,0.41%,3.79%,8.61%,11.1%,49.3%,31.4%,75.2%,10.6%
CCS(=O)(=O)c1ccc(OC)c(Nc2ncc(-c3cccc(C(C)=O)c3)o2)c1,84.3%,3.25%,14.2%,5.43%,8.24%,7.26%,33.6%,5.03%,28.8%,6.91%
CCCNc1cccc(-n2ncc3c(N/N=C/c4ccncc4)ncnc32)c1,78.8%,0.57%,3.14%,2.47%,12.2%,15%,54.7%,7.89%,40.7%,16.4%
COc1cc(Nc2ncc(-c3ccccc3)o2)cc(OC)c1,62.9%,0.8%,4.62%,6.76%,9.54%,7.16%,8.97%,4.73%,11.9%,8.14%
O=C(O[C@H]1CN[C@H](C#Cc2cc3ncnc(Nc4ccc5c(ccn5Cc5cc(F)ccc5F)c4)c3s2)C1)N1CCOCC1,7.68%,3.08%,2.35%,13.2%,5.45%,2.76%,4.91%,2.75%,4.26%,1.9%
CCN1CCC(C(=O)Nc2n[nH]c3nnc(-c4cccc(F)c4F)cc23)CC1,4.95%,0.31%,1.25%,-2.3%,1.39%,2.54%,-1.84%,4.84%,8.91%,3.29%
COc1ccc2ncn(-c3cc(O[C@H](C)c4ccccc4C(F)(F)F)c(C(N)=O)s3)c2c1,37.5%,-0.74%,1.39%,-4.13%,-9.62%,1.52%,4.27%,3.57%,3.91%,2.46%
Nc1nonc1-c1nc2cnccc2n1C1CC1,26.9% and 22.4%,3.06% and 1.01%,1.87% and 3.49%,9.52% and 11.2%,8.23% and 11.7%,4.13% and 4.16%,10.6% and 0.77%,4.79% and 3.57%,9.45% and 6.56%,6.44% and 5.27%
OCCCNc1nccc(-c2c(-c3ccc(F)cc3)nn3cc(C(F)(F)F)ccc23)n1,14.4%,0.71%,1.35%,3.13%,7.75%,4.24%,11.4%,1.59%,3.05%,6.39%
Nc1ncnc2occ(-c3ccc(NC(=O)Nc4cc(C(F)(F)F)ccc4F)cc3)c12,86.7% and 81.4%,2.63% and 2.3%,19.1% and 11.8%,4.45% and -2.3%,–,85.3% and 84.5%,90.7% and 88.5%,68.3% and 62.2%,84.7% and 81.1%,79.2% and 72.6%
CN1CCC(C(=O)Nc2n[nH]c3nc(-c4ccc(O)cc4)c(Br)cc23)CC1,22.6% and 17.3%,1.77% and -0.83%,2.31% and 3.98%,10.8% and -4.15%,12.9% and 6.02%,7.08% and 5.43%,9.97% and 0.25%,4.68% and 1.68%,–,4.94% and 4.6%
CS(=O)(=O)CCNCc1ccc(-c2ccc3ncnc(Nc4ccc(OCc5cccc(C(F)(F)F)c5)cc4)c3c2)o1,13.6%,2.67%,3.25%,1.85%,12.6%,3.22%,2.84%,3.51%,7.73%,5.55%

Compound,inhibition [1],inhibition [2],inhibition [3],inhibition [4],inhibition [5],inhibition [6],inhibition [7],inhibition [8],inhibition [9],inhibition [10]
COc1ccc(Nc2ncc(-c3ccccc3)o2)cc1OC,68%,-0.09%,4.33%,-5.6%,1.04%,6.8%,23.1%,4.53%,17.1%,6.85%
Cn1c(-c2nonc2N)nc2cnccc21,6.81%,0.98%,1.06%,8.49%,4.49%,2.99%,4.58%,2.88%,1.31%,3.98%
CC1=C(C(=O)Nc2ccc3[nH]nc(C)c3c2)C(c2ccc(C(F)(F)F)cc2)CC(=O)N1 (stereo not drawn),12.2%,1.26%,6.47%,10.8%,5.14%,7.82%,44.2%,12.2%,42.2%,10.5%
CNC(=O)c1ncccc1Nc1nc(Nc2cc3c(cc2OC)CCCN3C(=O)CN(C)C)nc2[nH]ccc12,27.1%,2.49%,2.98%,37.8%,95.7%,7.39%,9.1%,7.91%,20.4%,7.98%
CC1=C(C(=O)Nc2ccc3[nH]ncc3c2)C(c2ccc(F)cc2)N=C(c2ccc(C(F)(F)F)nc2)N1 (stereo not drawn),5.78%,-0.24%,1.73%,6.19%,8.2%,7.82%,38.6%,5.19%,26.6%,9.49%
Cc1cc(O)cc(C)c1/C=C/c1cncc(C(=O)OC(C)(C)C)c1,43.3%,3.51%,20.1%,13.2%,7.22%,5.39%,7.34%,3.42%,11.6%,4.05%
Cc1c2ccc(N(C)c3ccnc(Nc4cccc(S(N)(=O)=O)c4)n3)cc2nn1C,79.2%,10.4%,46.1%,10.9%,39%,44.6%,77.5%,10.1%,37.3%,60.6%
O=C(Nc1n[nH]c2nnc(-c3cccnc3)cc12)C1CC1,4.59%,-0.62%,-0.08%,1.2%,1.77%,-1.02%,1.55%,0.89%,1.74%,1.5%
COc1ccc(-c2nn3ncccc3c2-c2ccnc(Nc3ccc(F)c(F)c3)n2)cc1,15.3%,0.7%,2.26%,6.54%,17.9%,4.85%,18.1%,16.2%,15.8%,9.34%
CCn1c(-c2nonc2N)nc2cncc(C(=O)NCCNC)c21,12.4%,3.22%,3.52%,4.6%,8.62%,6.45%,7.16%,4.21%,17.1%,7.45%
COc1cc(N2CCN(C(C)C)CC2)ccc1Nc1nc(Nc2cccc3ncccc23)c2cc[nH]c2n1,8.9%,0.82%,1.26%,15.2%,93.1%,4.55%,3.04%,7.14%,14%,8.29%
CC1(C)CC(n2cnc(-c3ccc(F)cc3)c2-c2ccnc(N)n2)CC(C)(C)N1,5.35%,0.92%,1.66%,4.26%,3.23%,-0.92%,-0.44%,2.21%,2.81%,1.42%
CN(C)CCNC(=O)Nc1ccc(N(C)c2ccnc(Nc3ccc(CS(C)(=O)=O)cc3)n2)cc1,66.8%,0.22%,0.97%,18.4%,58.6%,7.81%,14.9%,4.98%,13.9%,9.9%
FC(F)(F)CNc1nccc(-c2cnn3ncccc23)n1,3.09%,1.82%,1.72%,-0.29%,2.94%,3.97%,2.84%,1.22%,3.68%,1.04%
Fc1cccc(COc2ccc(Nc3ncncc3C#Cc3ccccc3)cc2Cl)c1,8.55%,1.23%,1.62%,13.9%,15.1%,-0.25%,5.48%,5.31%,11.9%,5.33%
